The values that follow come from PubChem BioAssay (NCI).

About 83,000 compounds went through this panel and 20% of them were active in at least one assay; those are over-represented in the sample as a whole.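 Treatment: one concentration, 48 hours, 96-well format. Scoring: percent growth, with anything below 10 considered active.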 Values without a mark were called inactive. Calls of active or inactive are those of the source.

This assay has as its system UACC-257 melanoma. As to the kind of experiment: NCI-60 one-dose screen, 48 h (100 = growth as untreated, 0 = no growth, -100 = all killed). The conditions noted are these: 10 µM.
Turning to `CCN1CCN(CCC(=O)Nc2cccc(-n3cc(-c4ccncc4)c(-c4ccc(Cl)c(OC)c4)n3)c2)CC1`, the growth was -85.5% (active).
Regarding `O=C1/C=C/[C@@H](O)[C@@H]2C[C@@H](O)C[C@H]2/C=C/CCC[C@H](C(F)(F)F)O1`, the growth is 6% (active).
The value for `CC[C@@H](C(=O)[C@@H](C)[C@@H](O)[C@H](C)[C@@H]1O[C@@H]([C@@H](CC)C(=O)N(CC)CC)CC[C@@H]1C)C1O[C@]2(C=CC(=O)[C@]3(CC[C@@](C)([C@H]4CC[C@](O)(CC)[C@H](C)O4)O3)O2)[C@H](C)C[C@@H]1C` (some centres not stated) was 19.8%; that for `COc1ccc(-c2cc(-c3ccc(Cl)cc3)nc(SCCCCCCC(=O)NO)n2)cc1OC` was 72.1%.
The result for `N#CCc1csc(Cc2ccccc2)n1` reads 94.5%; that for `CC(C)(C)OC(=O)CN1CCc2c(sc3ncnc(N/N=C/c4ccccc4Br)c23)C1`, 92.7%; that for `CC(CN(C)C)Oc1ccccc1NC1=C(Cl)C(=O)C(Nc2ccccc2OC(C)CN(C)C)=C(Cl)C1=O` (configuration not stated), -91.8% (active).
The value for `Nc1ccn(Cc2nnc(CCC(=O)c3nc4ccccc4[nH]3)o2)c(=O)n1` was 101%; that for `CC(C)(C)OC(=O)CN1CCc2c(sc3ncnc(N/N=C/c4cccc5ccccc45)c23)C1` was 38.8%; that for `CCOC(=O)c1cc(C(=O)c2ccc(Cl)cc2)n2ccc(-c3cc[n+](CC(=O)c4ccc(OC)cc4)cc3)cc12` was 101%.
Regarding `NS(=O)(=O)Oc1ccc(NC(=O)C2CCCCCC2)cc1`, the growth is 100%.
The value for `NNC(=O)Oc1c(Cl)cc(Cl)cc1[N+](=O)[O-]` was 104%.
